Laboratory results published in PubChem BioAssay (Tox21).
“And” between values parts separate entries of the source, which are not always exact repeats. Identical values can stand only once. Inconclusive results are not listed. Entries that show only a call come without a potency. Some structures have more than one record in an assay (separate samples or runs), and their calls can disagree. The source made the active and inactive calls. Unless noted, calls come from the whole dose curve; as a rule, active = well fitted curve in the direction sought with a large enough effect in the repeat runs; inconclusive = weak or mixed curves; inactive = no such curve, though single readings can be large; an effect the other way counts as inactive or inconclusive.

Columns and labels:
[1] = qHTS assay to identify aromatase inhibitors - cell viability counter screen (AID 743084);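 note: cells stimulated with testosterone during compound exposure; nearly all actives have a fitted effect of over 55% in size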
[2] = biological target: Aryl hydrocarbon receptor (Homo sapiens) (UniProt P35869); test: qHTS assay to identify small molecule that activate the aryl hydrocarbon receptor (AhR) signaling pathway (AID 743085); note: nearly all actives have a fitted effect of over 15% in size; note: potency is the fitted concentration of half-maximal effect;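 for activation: HG2L7.5c1 human HepG2 liver cells with stably integrated DRE-driven firefly reporter; series mostly up to about 70 µM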
In short: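 Stably transfected human liver carcinoma cells (HG2L7.5c1; 20 DRE-firefly luciferase) were incubated 5 h, dosed, and kept 24 h at 37C. Agonism was scored from increased luciferase luminescence.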

[3] = qHTS assay to identify small molecule that activate the aryl hydrocarbon receptor (AhR) signaling pathway - cell viability counter screen (AID 743086);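 note: HepG2 liver cells carrying the AhR DRE luciferase reporter; series mostly up to about 70 µM; nearly all actives have a fitted effect of over 45% in size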
In short: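 Cytotoxicity counter screen: CellTiter-Fluor signal (30 min, 37 C) in 4000 HepG2 cells/well carrying the DRE-luciferase reporter, following 24 h compound exposure at 37 C.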

[4] = biological target: Peroxisome proliferator-activated receptor gamma (Homo sapiens) (UniProt P37231); test: qHTS assay to identify small molecule agonists of the peroxisome proliferator-activated receptor gamma (PPARg) signaling pathway (AID 743094; active = well fitted activation curve with a large enough effect in the signal ratio in the repeat runs, not every such curve was filed as active; the % refers to the signal ratio)
In short: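 Cells from the PPARg UAS-bla HEK293H line are plated and incubated 5 h at 37C. Compounds in DMSO are pinned in and left 17 h at 37C. LiveBLAzer B/G substrate is then added for 1 h at room temperature before fluorescence is measured.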

[5] = biological target: Peroxisome proliferator-activated receptor gamma (Homo sapiens) (UniProt P37231); test: qHTS assay to identify small molecule antagonists of the peroxisome proliferator-activated receptor gamma (PPARg) signaling pathway (AID 743191; calls by dose curve; note: series mostly up to about 63 µM; nearly all actives have a fitted effect of over 30% in size)
In short: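 Beta-lactamase reporter under UAS control in HEK293H PPARg-bla cells; compound treatment 17 h at 37C. Read-out: fluorescence intensity after 1 h room-temperature incubation with LiveBLAzer B/G FRET substrate.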

[6] = qHTS assay to identify small molecule antagonists of the peroxisome proliferator-activated receptor gamma (PPARg) signaling pathway - cell viability counter screen (AID 743194); note: nearly all actives have a fitted effect of over 55% in size
In short: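 Viability was measured as CellTiter-Glo luminescence in GeneBLAzer PPARg UAS-bla HEK293H cells. These cells had been exposed 17 h at 37 C to compounds together with rosiglitazone at 50 nM final, with the beta-lactamase readout taken in the same wells.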

[7] = qHTS assay for small molecule agonists of the antioxidant response element (ARE) signaling pathway (AID 743202; active = well fitted activation curve with a large enough effect in the signal ratio in the repeat runs, not every such curve was filed as active; the % refers to the signal ratio; note: potency is the fitted concentration of half-maximal effect)
In short: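 Beta-lactamase reporter activity, read as fluorescence intensity, reflects ARE/Nrf2 pathway induction in HepG2 cells after 16 h compound exposure at 37 C; substrate loading was 2 h at room temperature.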

[8] = qHTS assay for small molecule agonists of the antioxidant response element (ARE) signaling pathway - cell viability counter screen (AID 743203; calls by dose curve; note: nearly all actives have a fitted effect of over 55% in size)
In short: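 Cytotoxicity was tested in parallel with the ARE reporter screen. ARE-bla HepG2 cells were exposed to compounds for 16 hrs, and viability was taken from CellTiter-Glo luminescence.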

[9] = qHTS assay for small molecule activators of the heat shock response signaling pathway - cell viability counter screen (AID 743209); note: nearly all actives have a fitted effect of over 50% in size
In short: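 Cytotoxicity counter screen run in parallel with the HSE beta-lactamase reporter, using the same wells. HeLa HSE-bla cells received compound for 5 h at 37 C; ATP-based CellTiter-Glo luminescence was measured after 30 min at room temperature.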

[10] = qHTS assay for small molecule activators of the heat shock response signaling pathway (AID 743210; active = well fitted activation curve with a large enough effect in the signal ratio in the repeat runs, with a control signal flat, not every such curve was filed as active; the % refers to the signal ratio;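 note: HeLa cells with beta-lactamase reporter driven by heat shock elements; series mostly up to about 63 µM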)
In short: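 Fluorescence from a cleaved B/G FRET substrate (2.5 h, room temp) reports HSE-driven beta-lactamase in HeLa cells treated 5 h at 37 C with DMSO-dissolved compounds.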

[11] = qHTS assay to identify small molecule agonists of the peroxisome proliferator-activated receptor delta (PPARd) signaling pathway - cell viability counter screen (AID 743211); note: nearly all actives have a fitted effect of over 55% in size
In short: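 In the same wells used for beta-lactamase reporter measurement, cytotoxicity is scored by CellTiter-Glo. HEK293H PPARd-bla cells receive compound for 17 h at 37C following a 5 h settling period.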

[12] = biological target: Peroxisome proliferator-activated receptor delta (Homo sapiens) (UniProt Q03181); test: qHTS assay to identify small molecule agonists of the peroxisome proliferator-activated receptor delta (PPARd) signaling pathway (AID 743212; calls by dose curve)
In short: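 Steps: seed PPARd-bla HEK293H cells; incubate 5 h, 37 C, 5% CO2; add compounds in DMSO; incubate, 37 C; add LiveBLAzer B/G FRET substrate; hold 2 h at room temperature; measure fluorescence.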

[13] = qHTS assay to identify small molecule antagonists of the peroxisome proliferator-activated receptor delta (PPARd) signaling pathway - cell viability counter screen (AID 743213); note: nearly all actives have a fitted effect of over 50% in size
In short: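 Same-well viability: cells pre-incubated 5 h, dosed with compound plus 300 nM L165041, kept 17 h at 37 C, FRET substrate 2 h RT, then CellTiter-Glo 30 min RT and luminescence.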

[14] = biological target: Peroxisome proliferator-activated receptor delta (Homo sapiens) (UniProt Q03181); test: qHTS assay to identify small molecule antagonists of the peroxisome proliferator-activated receptor delta (PPARd) signaling pathway (AID 743215; active = well fitted inhibition curve with a large enough effect in the signal ratio in the repeat runs, not every such curve was filed as active; the % refers to the signal ratio;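 note: cells stimulated with agonist L165041 at 300 nM final during compound exposure; series mostly up to about 62 µM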)
In short: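 Cells: HEK293H with a UAS-driven beta-lactamase reporter responsive to PPARd. Compounds were co-added with L165041 (300 nM, final) and incubated 17 h at 37 C before a 2 h room-temperature FRET substrate step and fluorescence reading.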

[15] = qHTS assay to identify small molecule agonists of the farnesoid-X-receptor (FXR) signaling pathway - cell viability counter screen (AID 743218); note: nearly all actives have a fitted effect of over 45% in size
In short: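 Cells were seeded, left 5 h at 37 C and 5% CO2, then dosed with compound in DMSO for 16 h. After the beta-lactamase FRET read, CellTiter-Glo was added and luminescence measured 30 min later.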

[16] = biological target: Bile acid receptor (Homo sapiens) (UniProt Q96RI1); test: qHTS assay to identify small molecule agonists of the farnesoid-X-receptor (FXR) signaling pathway (AID 743220; active = well fitted activation curve with a large enough effect in the signal ratio in the repeat runs, not every such curve was filed as active; the % refers to the signal ratio)
In short: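 FXR-UAS-bla HEK 293T cells carrying a UAS-driven beta-lactamase reporter were plated for 5 h at 37C/5% CO2, then exposed to DMSO-dissolved Tox21 10K compounds for 16 h at 37C. A LiveBLAzer B/G FRET substrate was loaded for 2 h at room temperature before fluorescence reading.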

[17] = qHTS assay to identify small molecule antagonists of the farnesoid-X-receptor (FXR) signaling pathway - cell viability counter screen (AID 743221; active = well fitted cell-killing curve with a large enough effect in the repeat runs, not every such curve was filed as active; note: nearly all actives have a fitted effect of over 50% in size)
In short: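 Here viability was scored by luminescence after CellTiter-Glo addition to wells already read for beta-lactamase. Prior treatment: compound plus CDCA (50 uM final), 16 h, 37 C, HEK 293T FXR-bla cells.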

[18] = biological target: Vitamin D3 receptor (Homo sapiens) (UniProt P11473); test: qHTS assay to identify small molecule agonists of the vitamin D receptor (VDR) signaling pathway (AID 743222; calls by dose curve)
In short: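 Cells carrying a VDR-driven beta-lactamase reporter are seeded at 2,000 per well and rested 4 h. Compounds in DMSO are added for 16 h at 37C, and FRET substrate fluorescence is measured after 2 h at room temperature.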

[19] = biological target: Vitamin D3 receptor (Homo sapiens) (UniProt P11473); test: qHTS assay to identify small molecule antagonists of the vitamin D receptor (VDR) signaling pathway (AID 743223; active = well fitted inhibition curve with a large enough effect in the signal ratio in the repeat runs, not every such curve was filed as active; the % refers to the signal ratio)
In short: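 Inhibition of agonist-driven VDR signalling is scored in VDR-bla cells: 3 nM final 1alpha,25-dihydroxyvitamin D3 plus compound, 16 h at 37C, then beta-lactamase detection by FRET substrate fluorescence after 2 h.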

Aryl hydrocarbon receptor (Homo sapiens), sequence (P35869 whole entry, looked up): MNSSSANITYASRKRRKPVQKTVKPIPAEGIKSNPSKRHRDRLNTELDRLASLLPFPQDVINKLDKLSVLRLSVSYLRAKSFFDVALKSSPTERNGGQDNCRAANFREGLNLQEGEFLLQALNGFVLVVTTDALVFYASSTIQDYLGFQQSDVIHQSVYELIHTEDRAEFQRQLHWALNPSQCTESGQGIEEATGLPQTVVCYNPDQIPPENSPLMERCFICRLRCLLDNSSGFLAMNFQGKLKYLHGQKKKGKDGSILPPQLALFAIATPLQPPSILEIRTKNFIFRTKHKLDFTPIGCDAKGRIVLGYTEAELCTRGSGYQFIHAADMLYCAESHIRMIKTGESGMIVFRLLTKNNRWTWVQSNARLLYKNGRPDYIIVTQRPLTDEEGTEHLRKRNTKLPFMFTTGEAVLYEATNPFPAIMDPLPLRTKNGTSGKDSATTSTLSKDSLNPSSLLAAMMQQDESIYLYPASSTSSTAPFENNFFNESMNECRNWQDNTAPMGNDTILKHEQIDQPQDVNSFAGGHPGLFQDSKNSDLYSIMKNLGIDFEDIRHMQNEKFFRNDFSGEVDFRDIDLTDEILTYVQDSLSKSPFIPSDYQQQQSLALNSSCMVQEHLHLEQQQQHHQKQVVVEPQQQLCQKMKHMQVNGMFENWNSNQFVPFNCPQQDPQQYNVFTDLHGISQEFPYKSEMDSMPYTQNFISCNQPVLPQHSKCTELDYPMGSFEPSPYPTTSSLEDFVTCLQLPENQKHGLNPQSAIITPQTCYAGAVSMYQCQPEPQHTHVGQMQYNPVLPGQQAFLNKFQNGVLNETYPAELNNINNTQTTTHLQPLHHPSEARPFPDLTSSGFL
Peroxisome proliferator-activated receptor delta (Homo sapiens), sequence (Q03181 whole entry, looked up): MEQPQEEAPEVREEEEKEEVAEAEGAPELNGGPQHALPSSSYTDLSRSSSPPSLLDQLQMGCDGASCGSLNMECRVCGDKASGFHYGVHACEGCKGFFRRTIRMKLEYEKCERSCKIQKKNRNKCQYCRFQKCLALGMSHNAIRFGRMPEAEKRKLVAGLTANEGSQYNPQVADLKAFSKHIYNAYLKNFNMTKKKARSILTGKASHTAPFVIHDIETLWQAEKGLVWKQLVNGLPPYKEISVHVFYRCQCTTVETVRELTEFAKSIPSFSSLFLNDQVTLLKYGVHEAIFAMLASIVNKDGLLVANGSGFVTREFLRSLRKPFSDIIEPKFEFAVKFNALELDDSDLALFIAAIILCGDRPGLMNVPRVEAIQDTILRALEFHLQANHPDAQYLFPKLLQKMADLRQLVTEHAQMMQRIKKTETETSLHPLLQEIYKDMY
Bile acid receptor (Homo sapiens), sequence (Q96RI1 whole entry, looked up): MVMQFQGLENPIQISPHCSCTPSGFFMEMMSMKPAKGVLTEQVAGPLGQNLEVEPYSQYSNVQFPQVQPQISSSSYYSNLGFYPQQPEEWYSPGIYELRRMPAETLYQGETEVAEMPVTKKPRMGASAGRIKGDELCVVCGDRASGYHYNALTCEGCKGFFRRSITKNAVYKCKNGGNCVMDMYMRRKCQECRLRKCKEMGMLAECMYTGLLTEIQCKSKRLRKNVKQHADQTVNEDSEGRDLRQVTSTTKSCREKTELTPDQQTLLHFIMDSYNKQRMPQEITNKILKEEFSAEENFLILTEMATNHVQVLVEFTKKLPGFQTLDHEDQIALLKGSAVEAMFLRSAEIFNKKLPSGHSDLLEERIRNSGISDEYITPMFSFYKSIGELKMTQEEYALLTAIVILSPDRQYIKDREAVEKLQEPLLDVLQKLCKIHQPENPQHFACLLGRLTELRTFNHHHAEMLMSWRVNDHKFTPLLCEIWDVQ
Vitamin D3 receptor (Homo sapiens), sequence (P11473 whole entry, looked up): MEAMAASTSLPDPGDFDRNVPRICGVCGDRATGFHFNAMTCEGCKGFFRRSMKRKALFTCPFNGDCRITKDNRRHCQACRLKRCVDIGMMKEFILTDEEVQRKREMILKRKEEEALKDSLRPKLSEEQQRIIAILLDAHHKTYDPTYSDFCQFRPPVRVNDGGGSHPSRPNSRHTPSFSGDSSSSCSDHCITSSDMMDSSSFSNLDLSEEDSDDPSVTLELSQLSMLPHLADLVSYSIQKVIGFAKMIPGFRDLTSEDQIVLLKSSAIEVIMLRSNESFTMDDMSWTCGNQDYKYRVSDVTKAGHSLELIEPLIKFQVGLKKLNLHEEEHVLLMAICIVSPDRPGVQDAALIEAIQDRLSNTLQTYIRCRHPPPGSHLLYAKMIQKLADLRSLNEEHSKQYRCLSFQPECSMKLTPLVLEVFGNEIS
Peroxisome proliferator-activated receptor gamma (Homo sapiens), sequence (P37231 whole entry, looked up): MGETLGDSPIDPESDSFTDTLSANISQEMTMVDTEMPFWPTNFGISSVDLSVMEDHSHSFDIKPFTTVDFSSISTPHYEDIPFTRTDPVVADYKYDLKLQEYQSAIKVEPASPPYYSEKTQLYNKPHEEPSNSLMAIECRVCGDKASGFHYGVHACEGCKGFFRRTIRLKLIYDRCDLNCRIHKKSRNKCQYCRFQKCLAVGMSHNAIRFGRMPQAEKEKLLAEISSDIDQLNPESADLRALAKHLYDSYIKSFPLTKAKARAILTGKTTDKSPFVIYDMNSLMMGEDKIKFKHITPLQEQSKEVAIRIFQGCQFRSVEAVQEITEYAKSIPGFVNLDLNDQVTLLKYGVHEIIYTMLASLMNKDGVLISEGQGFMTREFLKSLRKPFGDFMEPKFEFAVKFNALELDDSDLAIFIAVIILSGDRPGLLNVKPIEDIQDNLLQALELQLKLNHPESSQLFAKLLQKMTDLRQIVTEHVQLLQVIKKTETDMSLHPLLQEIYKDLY

SMILES | Potency [1] | Potency [2] | outcome [3] | outcome [4] | Potency [5] | outcome [6] | Potency [7] | Potency [8] | Potency [9] | Potency [10] | Potency [11] | outcome [12] | outcome [13] | outcome [14] | Potency [15] | outcome [16] | Potency [17] | outcome [18] | outcome [19]
FC(F)(F)c1ccc(Cl)cc1 | inactive | inactive | inactive | inactive | inactive | inactive | inactive | inactive | inactive | inactive | inactive | inactive | inactive | inactive | inactive | inactive | inactive | inactive | inactive
CCCOC(=O)c1ccccc1C(=O)OCCC | inactive | inactive | inactive | inactive | – | inactive | inactive | inactive | inactive | inactive | inactive | inactive | inactive | inactive | inactive | inactive | inactive | – | –
Nc1cc(Cl)cc(Cl)c1 | inactive | inactive | inactive | inactive | – | inactive | inactive | inactive | inactive | inactive | inactive | inactive | inactive | inactive | inactive | inactive | inactive | inactive | inactive
N#CN=C(N)N | inactive | inactive | inactive | inactive | inactive | inactive | inactive | inactive | inactive | inactive | inactive | inactive | inactive | inactive | inactive | inactive | inactive | inactive | inactive
CNc1cnn(-c2cccc(C(F)(F)F)c2)c(=O)c1Cl | inactive | 27.3 µM (active) | inactive | inactive | inactive | inactive | – | – | inactive | inactive | inactive | inactive | inactive | inactive | inactive | inactive | inactive | inactive | inactive
Cl[C@H]1OCCO[C@@H]1Cl | inactive | inactive | inactive | inactive | inactive | inactive | – | inactive | inactive | inactive | inactive | inactive | inactive | inactive | inactive | inactive | inactive | – | –
OCc1ccco1 | inactive | inactive | inactive | inactive | inactive | inactive | – | inactive | inactive | inactive | inactive | inactive | inactive | inactive | inactive | inactive | inactive | inactive | inactive
COP(=S)(OC)SCN1C(=O)c2ccccc2C1=O | inactive | inactive | inactive | inactive | – | inactive | inactive | inactive | inactive | inactive | inactive | inactive | inactive | inactive | inactive | inactive | inactive | – | –
O=P1(NCCCl)OCCCN1CCCl (stereo not given) | inactive | inactive | inactive | inactive | inactive | inactive | inactive | inactive | inactive | inactive | inactive | – | inactive | – | inactive | – | inactive | – | –
C[C@H]1C(=O)O[C@@H]2CCN3CC=C(COC(=O)[C@](C)(O)[C@]1(C)O)[C@H]23 | inactive | inactive | inactive | inactive | – | inactive | inactive | inactive | inactive | inactive | inactive | inactive | inactive | inactive | inactive | inactive | inactive | inactive | inactive
N#Cc1ccccn1 | inactive | inactive | inactive | inactive | inactive | inactive | inactive | inactive | inactive | – | inactive | – | inactive | – | inactive | – | inactive | – | –
CNC(=O)O/N=C/C(C)(C)SC | inactive | inactive | inactive | inactive | inactive | inactive | – | – | inactive | – | inactive | inactive | – | inactive | inactive | inactive | inactive | – | –
C=C(C)C(=O)OCC(CC)CCCC (stereo not given) | inactive | inactive | inactive | inactive | inactive | inactive | – | inactive | inactive | inactive | inactive | – | inactive | – | inactive | – | inactive | inactive | inactive
Oc1c(Br)cc(Br)cc1Br | inactive | inactive | inactive | inactive | – | inactive | 15.4 µM (active) | – | inactive | inactive | inactive | inactive | inactive | inactive | inactive | – | inactive | – | –
ClCCOCCCl | inactive | inactive | inactive | inactive | – | inactive | – | – | inactive | inactive | inactive | inactive | inactive | inactive | inactive | inactive | inactive | – | –
CN(C)NC(=O)CCC(=O)O | inactive | inactive | inactive | inactive | – | inactive | – | inactive | inactive | inactive | inactive | inactive | inactive | inactive | inactive | – | inactive | inactive | inactive
COC(C)(C)CCCC(C)C/C=C/C(C)=C/C(=O)OC(C)C (stereo not given) | inactive | inactive and 60.1 µM (active) | inactive | inactive | – | inactive | inactive | – | inactive | – | inactive | – | inactive | – | inactive | – | inactive | – | –
OC[C@@H](O)[C@H]1O[C@@H]2O[C@H](C(Cl)(Cl)Cl)O[C@@H]2[C@H]1O | inactive | inactive | inactive | inactive | – | inactive | – | – | inactive | inactive | inactive | inactive | inactive | inactive | inactive | – | inactive | – | –
